{"source": "the supplement of paper PMC12282887", "system": "E. coli BW25113 marRABp lux reporter", "experiment": "promoter activity interaction Z-score (Lux/OD deviation from empty-vector control); higher = stronger promoter induction by the compound", "description": "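E. coli BW25113 (wild type or ΔmarA/ΔsoxS/Δrob) carrying pTU175 luxCDABE promoter reporters was grown in LB in 384-well plates at 37°C with each of 94 compounds at 4 two-fold concentrations, in biological duplicates. Luminescence and OD600 were read every 30 min for 12 h and integrated as AUC over 8 h (0-8 h WT, 1-9 h mutants). Lux AUC was divided by OD AUC; the interaction score is the residual of a Huber robust fit of each promoter against the empty-vector control, then Z-transformed per promoter.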", "note": "± gives the standard deviation of the averaged measurements."}
{"smiles": "C/C(=C\\C(=O)OCCCCCCCCC(=O)O)C[C@@H]1OC[C@H](C[C@@H]2O[C@H]2[C@@H](C)[C@H](C)O)[C@@H](O)[C@H]1O", "note": "[Pseudomonic acid]", "values": [{"measurement": "promoter activity interaction Z-score", "setting": "0.25 µg/ml, genetic background: wild type", "value": "0.11 ± 0.42"}, {"measurement": "promoter activity interaction Z-score", "setting": "0.25 µg/ml, genetic background: ΔmarA", "value": "-0.235 ± 0.012"}, {"measurement": "promoter activity interaction Z-score", "setting": "0.25 µg/ml, genetic background: Δrob", "value": "-0.0762 ± 0.015"}, {"measurement": "promoter activity interaction Z-score", "setting": "0.25 µg/ml, genetic background: ΔsoxS", "value": "0.0844 ± 0.02"}, {"measurement": "promoter activity interaction Z-score", "setting": "0.5 µg/ml, genetic background: wild type", "value": "-0.132 ± 0.23"}, {"measurement": "promoter activity interaction Z-score", "setting": "0.5 µg/ml, genetic background: ΔmarA", "value": "0.0957 ± 0.22"}, {"measurement": "promoter activity interaction Z-score", "setting": "0.5 µg/ml, genetic background: Δrob", "value": "-0.00927 ± 0.019"}, {"measurement": "promoter activity interaction Z-score", "setting": "0.5 µg/ml, genetic background: ΔsoxS", "value": "-0.0242 ± 0.093"}, {"measurement": "promoter activity interaction Z-score", "setting": "1 µg/ml, genetic background: wild type", "value": "-0.169 ± 0.093"}, {"measurement": "promoter activity interaction Z-score", "setting": "1 µg/ml, genetic background: ΔmarA", "value": "-0.155 ± 0.7"}, {"measurement": "promoter activity interaction Z-score", "setting": "1 µg/ml, genetic background: Δrob", "value": "-0.106 ± 0.21"}, {"measurement": "promoter activity interaction Z-score", "setting": "1 µg/ml, genetic background: ΔsoxS", "value": "-0.0673 ± 0.12"}, {"measurement": "promoter activity interaction Z-score", "setting": "2 µg/ml, genetic background: wild type", "value": "0.422 ± 0.28"}, {"measurement": "promoter activity interaction Z-score", "setting": "2 µg/ml, genetic background: ΔmarA", "value": "0.511 ± 0.47"}, {"measurement": "promoter activity interaction Z-score", "setting": "2 µg/ml, genetic background: Δrob", "value": "0.235 ± 0.31"}, {"measurement": "promoter activity interaction Z-score", "setting": "2 µg/ml, genetic background: ΔsoxS", "value": "0.341 ± 0.086"}]}
{"smiles": "CO[C@@H]1[C@@H](OC(N)=O)[C@@H](O)[C@H](Oc2ccc3c(O)c(NC(=O)c4ccc(O)c(CC=C(C)C)c4)c(=O)oc3c2C)OC1(C)C", "note": "[Novobiocin]", "values": [{"measurement": "promoter activity interaction Z-score", "setting": "2.4 µg/ml, genetic background: wild type", "value": "-0.221 ± 0.081"}, {"measurement": "promoter activity interaction Z-score", "setting": "2.4 µg/ml, genetic background: ΔmarA", "value": "-0.11 ± 0.13"}, {"measurement": "promoter activity interaction Z-score", "setting": "2.4 µg/ml, genetic background: Δrob", "value": "0.0782 ± 0.013"}, {"measurement": "promoter activity interaction Z-score", "setting": "2.4 µg/ml, genetic background: ΔsoxS", "value": "-0.0478 ± 0.0032"}, {"measurement": "promoter activity interaction Z-score", "setting": "4.8 µg/ml, genetic background: wild type", "value": "0.022 ± 0.23"}, {"measurement": "promoter activity interaction Z-score", "setting": "4.8 µg/ml, genetic background: ΔmarA", "value": "0.415 ± 0.36"}, {"measurement": "promoter activity interaction Z-score", "setting": "4.8 µg/ml, genetic background: Δrob", "value": "-0.164 ± 0.31"}, {"measurement": "promoter activity interaction Z-score", "setting": "4.8 µg/ml, genetic background: ΔsoxS", "value": "-0.107 ± 0.12"}, {"measurement": "promoter activity interaction Z-score", "setting": "9.5 µg/ml, genetic background: wild type", "value": "-0.297 ± 0.13"}, {"measurement": "promoter activity interaction Z-score", "setting": "9.5 µg/ml, genetic background: ΔmarA", "value": "0.318 ± 0.33"}, {"measurement": "promoter activity interaction Z-score", "setting": "9.5 µg/ml, genetic background: Δrob", "value": "-0.282 ± 0.11"}, {"measurement": "promoter activity interaction Z-score", "setting": "9.5 µg/ml, genetic background: ΔsoxS", "value": "-0.114 ± 0.18"}, {"measurement": "promoter activity interaction Z-score", "setting": "19 µg/ml, genetic background: wild type", "value": "1.2 ± 0.98"}, {"measurement": "promoter activity interaction Z-score", "setting": "19 µg/ml, genetic background: ΔmarA", "value": "5.2 ± 2.7"}, {"measurement": "promoter activity interaction Z-score", "setting": "19 µg/ml, genetic background: Δrob", "value": "0.0504 ± 0.67"}, {"measurement": "promoter activity interaction Z-score", "setting": "19 µg/ml, genetic background: ΔsoxS", "value": "1.48 ± 0.89"}]}
{"smiles": "CN(C)C(=O)C(CCN1CCC(O)(c2ccc(Cl)cc2)CC1)(c1ccccc1)c1ccccc1", "note": "[Loperamide]", "values": [{"measurement": "promoter activity interaction Z-score", "setting": "32.1 µg/ml, genetic background: wild type", "value": "-0.202 ± 0.03"}, {"measurement": "promoter activity interaction Z-score", "setting": "32.1 µg/ml, genetic background: ΔmarA", "value": "-0.0422 ± 0.33"}, {"measurement": "promoter activity interaction Z-score", "setting": "32.1 µg/ml, genetic background: Δrob", "value": "-0.0553 ± 0.2"}, {"measurement": "promoter activity interaction Z-score", "setting": "32.1 µg/ml, genetic background: ΔsoxS", "value": "-0.22 ± 0.2"}, {"measurement": "promoter activity interaction Z-score", "setting": "64.2 µg/ml, genetic background: wild type", "value": "-0.233 ± 0.17"}, {"measurement": "promoter activity interaction Z-score", "setting": "64.2 µg/ml, genetic background: ΔmarA", "value": "0.346 ± 0.1"}, {"measurement": "promoter activity interaction Z-score", "setting": "64.2 µg/ml, genetic background: Δrob", "value": "-0.132 ± 0.024"}, {"measurement": "promoter activity interaction Z-score", "setting": "64.2 µg/ml, genetic background: ΔsoxS", "value": "-0.171 ± 0.18"}, {"measurement": "promoter activity interaction Z-score", "setting": "128.4 µg/ml, genetic background: wild type", "value": "-0.314 ± 0.22"}, {"measurement": "promoter activity interaction Z-score", "setting": "128.4 µg/ml, genetic background: ΔmarA", "value": "0.0947 ± 0.21"}, {"measurement": "promoter activity interaction Z-score", "setting": "128.4 µg/ml, genetic background: Δrob", "value": "-0.192 ± 0.036"}, {"measurement": "promoter activity interaction Z-score", "setting": "128.4 µg/ml, genetic background: ΔsoxS", "value": "-0.213 ± 0.17"}, {"measurement": "promoter activity interaction Z-score", "setting": "256.8 µg/ml, genetic background: wild type", "value": "-0.0275 ± 0.19"}, {"measurement": "promoter activity interaction Z-score", "setting": "256.8 µg/ml, genetic background: ΔmarA", "value": "0.711 ± 0.64"}, {"measurement": "promoter activity interaction Z-score", "setting": "256.8 µg/ml, genetic background: Δrob", "value": "-0.0389 ± 0.11"}, {"measurement": "promoter activity interaction Z-score", "setting": "256.8 µg/ml, genetic background: ΔsoxS", "value": "-0.046 ± 0.47"}]}
